TROY signal inh = inhibitors of TROY-driven NF-kB signaling, primary screen, Q293 LMP1-TROYcd cells, NF-kB luciferase, uHTS. Q293 LMP1-TROYcd NF-kB luciferase reporter, 4 h. inhibition, % at 10 µM. 360,000 compounds, 0.98% hits. AID 1347056, 2019;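 active = compounds whose plate-normalised and pattern-corrected inhibition of the luciferase reporter signal at the single screening dose is 50% or more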
HSP90 inh = HSP90 inhibitors, primary screen, cell lysate, luminescence | Rabbit reticulocyte lysate, luciferase refolding luminescence, 3 h | Heat shock protein HSP 90 (rabbit reticulocyte lysate; luciferase refolding) | inhibition, % at 5.6 µM | 290,000 compounds, 0.91% hits;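 active = inhibition above the screen-wide mean plus 3 SD, computed separately per campaign, cut at about 16% in these data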;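 also: inhibitors lower the luminescence because luciferase stays unfolded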
LGR2 inh = inhibitors of bursicon-induced LGR2 CRE-luciferase signal, primary screen, cell-based, HEK293, CRE-luciferase reporter, bursicon stimulation. Drosophila bursicon receptor LGR2 (rickets). bursicon-stimulated, 4 h. inhibition, % at 9.99 µM. 380,000 compounds, 0.35% hits. AID 720647, 2013;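 active = drop in luminescence signal, shown as inhibition above about 50% in the replicate tests, limit read from the data, passing the limit was not always enough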;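 also: agonist challenge used bursicon conditioned medium at about half maximal strength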
TWEAK-Fn14 inh = inhibitors of TWEAK-Fn14 signaling, primary screen, luciferase reporter cells, uHTS | inhibition, % at 10 µM | AID 1159606, 2016 | 360,000 compounds, 2% hits | TWEAK-stimulated Fn14 reporter cells, luciferase luminescence, 8 h; in the data active = inhibition above about 50%
Hits are given with their value. Most compounds without a hit are left out; they make up all but 2.2% or so of the library.

For O=C(NCCc1ccc(F)cc1)c1coc(=O)c(Br)c1 the results were TROY signal inh inactive, HSP90 inh inactive, LGR2 inh inactive and TWEAK-Fn14 inh 90.5.
Screening C[C@@H](NC(=O)[C@H]1N[C@H]2c3ccc(-c4cccnc4)c(=O)n3C[C@H]2[C@@H]1CO)c1ccccc1 returned LGR2 inh inactive.
CCN1CCN(c2cc(C)c3cc(NC(=S)N(C)Cc4ccccc4)ccc3n2)CC1 was read as TROY signal inh inactive, HSP90 inh inactive, LGR2 inh inactive and TWEAK-Fn14 inh inactive.
O=C(O)c1ccc(N=Nc2c(O)[nH]c3ccccc23)cc1 was read as TROY signal inh inactive, HSP90 inh 41, LGR2 inh inactive and TWEAK-Fn14 inh 90.
CC(C)Oc1ccc(CSC(=N)N)cc1 was read as TROY signal inh inactive, HSP90 inh inactive and TWEAK-Fn14 inh 65.
Cc1cc(-c2csc(Nc3ccccn3)n2)ccc1F was read as TROY signal inh inactive, HSP90 inh inactive, LGR2 inh inactive and TWEAK-Fn14 inh 50.8.
`COc1cccc(CNc2ncnc3ccc(-c4c(C)noc4C)cc23)c1` gave TROY signal inh inactive, LGR2 inh inactive and TWEAK-Fn14 inh 79.
Screening Cc1ccc(C(C[N+](=O)[O-])c2c(N)n(C)c(=O)n(C)c2=O)cc1 (stereo not drawn) returned TROY signal inh inactive, HSP90 inh inactive, LGR2 inh inactive and TWEAK-Fn14 inh inactive.
For OC(CN1CCN(c2ccccn2)CC1)Cn1c2ccc(Cl)cc2c2cc(Cl)ccc21 (stereo not drawn) the results were TROY signal inh inactive, HSP90 inh inactive and TWEAK-Fn14 inh 52.
CCC(=O)Nc1ccc2c(c1)OC[C@@H](C)N(C(=O)c1ccc(F)cc1)C[C@H](C)[C@@H](OC)CN(C)C2=O was read as LGR2 inh inactive.
`Cc1ccc(C(=O)Nc2cnc3ccccc3c2)cc1` gave TROY signal inh 87, HSP90 inh 87 and TWEAK-Fn14 inh 105.
COc1cccc(F)c1C(C[N+](=O)[O-])c1c(N)n(C)c(=O)n(C)c1=O (stereo not drawn) was read as TROY signal inh inactive, HSP90 inh inactive, LGR2 inh 63.9 and TWEAK-Fn14 inh 58.1.
`CN1C(=O)/C(=C/c2cc(N=Nc3ccccc3)ccc2O)SC1=S` gave TROY signal inh 54, HSP90 inh inactive, LGR2 inh inactive and TWEAK-Fn14 inh 65.
Screening COC(=O)c1ccc(NC(=O)c2nc(S(=O)(=O)Cc3cccc(C)c3)ncc2Cl)cc1 returned TROY signal inh 75.9, HSP90 inh inactive, LGR2 inh inactive and TWEAK-Fn14 inh 71.6.
For C[C@H]1CN([C@@H](C)CO)C(=O)c2cccc(NC(=O)Nc3ccc4c(c3)OCO4)c2O[C@@H]1CN(C)Cc1ccc(Oc2ccccc2)cc1 the results were LGR2 inh inactive.
For CO[C@@H]1CN(C)C(=O)c2cc(NC(=O)NC(C)C)ccc2OC[C@@H](C)N(C)C[C@H]1C the results were LGR2 inh inactive.
For C[C@H]1CCCCO[C@H](CN(C)C(=O)Nc2ccc(C(F)(F)F)cc2)[C@@H](C)CN([C@@H](C)CO)C(=O)c2cc(NC(=O)NC3CCCCC3)ccc2O1 the results were LGR2 inh inactive.
Screening CC(C)c1ccc(-n2c(-c3ccccc3)c[n+]3c2CCc2ccccc2-3)cc1 returned TROY signal inh 59, HSP90 inh inactive, LGR2 inh 54 and TWEAK-Fn14 inh 84.
COc1cccc(-c2cc(C(=O)Nc3cccnc3)no2)c1 was read as TROY signal inh inactive, HSP90 inh inactive and TWEAK-Fn14 inh 69.
CN(C)c1ccc(/C=C/c2ccc3ccccc3n2)cc1 was read as TROY signal inh 76, HSP90 inh 84, LGR2 inh 93 and TWEAK-Fn14 inh 99.
`Cc1noc(C)c1NC(=O)Nc1ccc2c(c1)C(=O)N([C@H](C)CO)C[C@H](C)[C@@H](CN(C)C(=O)C1CCCCC1)OCCCC[C@H](C)O2` gave LGR2 inh inactive.
CC1C(=O)C(C)C(c2ccccc2)N(N=O)C1c1ccccc1 (stereo not drawn) was read as TROY signal inh inactive, LGR2 inh inactive and TWEAK-Fn14 inh inactive.
For COc1cc(/C=C2/CCC/C(=C\c3cc(O)c(OC)c(Cl)c3)C2=O)cc(Cl)c1O the results were TROY signal inh 58, HSP90 inh inactive and TWEAK-Fn14 inh inactive.
`Cc1cc2nc(Sc3c([N+](=O)[O-])nc(C)n3Cc3ccccc3)[nH]c2cc1C` gave TROY signal inh inactive, HSP90 inh inactive, LGR2 inh inactive and TWEAK-Fn14 inh 84.
`Cc1snc(S(=O)(=O)/C(C#N)=N/Nc2ccc(C(F)(F)F)cc2)c1C#N` gave TROY signal inh 52, HSP90 inh inactive and TWEAK-Fn14 inh inactive.
Screening C[C@H](CO)N1C[C@H](C)[C@H](CN(C)C(=O)Nc2ccc3c(c2)OCO3)Oc2ccc(NC(=O)Cc3ccccc3)cc2CC1=O returned LGR2 inh inactive.
CCCNC(=O)N1CC(=O)N2[C@H](CO)[C@@H](c3ccc(C#Cc4cccc(F)c4)cc3)[C@H]2C1 was read as LGR2 inh inactive.
`Cc1noc(C)c1S(=O)(=O)Nc1ccc2c(c1)CC(=O)N([C@@H](C)CO)C[C@@H](C)[C@H](CN(C)CC1CCCCC1)O2` gave LGR2 inh inactive.
`Cc1noc(C)c1NC(=O)Nc1cccc2c1O[C@@H](CN(C)C(=O)NC(C)C)[C@H](C)CN([C@H](C)CO)C2=O` gave LGR2 inh inactive.
For COc1ccc(/C=N/Nc2cc(C)nc3ccc(OC)cc23)c(OC)c1 the results were TROY signal inh 82, HSP90 inh inactive, LGR2 inh 103 and TWEAK-Fn14 inh 86.
For CN1C(=O)N(C)c2ccc(Br)c3cccc1c23 the results were TROY signal inh 64.8, HSP90 inh inactive, LGR2 inh inactive and TWEAK-Fn14 inh inactive.
`CCCNC(=O)[C@H]1[C@H](CO)[C@H]2Cn3c(cccc3=O)[C@@H]1N2C(=O)C1CCC1` gave LGR2 inh inactive.
For Cc1ccc(O)c(N)c1 the results were TROY signal inh inactive and TWEAK-Fn14 inh inactive.
`CNC[C@@H]1Oc2ncc(-c3ccc(C)cc3)cc2C(=O)N([C@@H](C)CO)C[C@@H]1C` gave LGR2 inh inactive.
CC(C)NC(=O)Nc1ccc2c(c1)C(=O)N([C@H](C)CO)C[C@H](C)[C@@H](CN(C)Cc1ccc(Cl)c(Cl)c1)O2 was read as LGR2 inh inactive.
Cc1onc(-c2ccccc2)c1NC(=O)OC(C)c1cccnc1 (stereo not drawn) was read as TROY signal inh inactive, LGR2 inh inactive and TWEAK-Fn14 inh 87.
`C[C@@H](NC(=O)C[C@@H]1C=C[C@H](NS(=O)(=O)c2cccc(F)c2)[C@H](CO)O1)c1ccccc1` gave LGR2 inh inactive.
Nc1ccc(O)c(-c2nc3ccccc3s2)c1 was read as TROY signal inh inactive, HSP90 inh inactive and TWEAK-Fn14 inh inactive.
`O=C(c1ccccn1)N1CC(=O)N2[C@@H](CO)[C@H](c3ccc(C#Cc4ccccc4)cc3)[C@@H]2C1` gave LGR2 inh inactive.

Compound activity as filed in PubChem.
